# An excerpt weighted towards active compounds, which were near 1.6% of everything screened.
# KCNQ2 block – KCNQ2 (rat) channel inhibition; O88943; CHO-K1 KCNQ2, FluxOR thallium flux, 20 min; hits give low values; B-score at 10 µM; actives 1.1% (n = 310,000); AID 2156;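 active means fluorescence ratio B-score at most minus 3 library SDs, with starting brightness B-score within 2 library SDs, cut at about -5.5 in these data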
# KCNQ2 enhance – potentiators of rat KCNQ2 potassium channel; CHO-K1 KCNQ2, FluxOR thallium flux fluorescence; hits give high values; actives 0.54% (n = 310,000); B-score at 10 µM; AID 2239; O88943;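 active means fluorescence ratio B-score at least 3 SD of library B-scores, with initial fluorescence B-score within 3 of them, cut at about 5.3 in these data; same plate scores as AID 2156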;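 further: B-score of peak minus minimum over baseline fluorescence ratio after K+ and Tl+ stimulus; positive B-score means potentiation of KCNQ2 with more thallium influx and brighter signal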
# Kir21 confirm – confirmation of mouse Kir2.1 potassium channel inhibitors. actives 41% (n = 2,300). Kir2.1-expressing cells, FluxOR thallium flux fluorescence; hits give low values. Tl flux remaining, % of negative control (hits give low values), % at 10 µM. shares compounds with KCNQ2 enhance;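 active means Primary-screen hit whose thallium flux fell at least 3 control SD below untreated wells in both duplicates, with normal baseline fluorescence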;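 further: 0% = blank wells without stimulus and 100% = stimulated no-compound controls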
# Target sequence (P35561 whole entry, looked up): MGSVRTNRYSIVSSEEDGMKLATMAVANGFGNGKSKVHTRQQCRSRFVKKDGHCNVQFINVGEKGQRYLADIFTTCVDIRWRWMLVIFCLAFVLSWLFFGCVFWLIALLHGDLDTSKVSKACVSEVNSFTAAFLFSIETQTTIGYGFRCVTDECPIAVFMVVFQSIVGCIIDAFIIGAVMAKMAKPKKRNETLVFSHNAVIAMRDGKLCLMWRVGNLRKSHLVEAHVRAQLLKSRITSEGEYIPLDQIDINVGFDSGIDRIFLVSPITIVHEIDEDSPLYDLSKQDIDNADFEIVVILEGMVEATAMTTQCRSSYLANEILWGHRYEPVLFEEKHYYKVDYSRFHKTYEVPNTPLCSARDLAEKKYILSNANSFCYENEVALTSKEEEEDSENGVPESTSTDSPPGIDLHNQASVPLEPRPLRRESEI
# HEK293 ctr – parental HEK293 activity in Kir2.1 inhibitor counter-screen; FluxOR signal as % of negative control (100 = no effect), % at 10 µM; parental HEK293 cells, FluxOR thallium flux fluorescence; 0% = unstimulated blank wells; actives 19% (n = 2,300); shares compounds with KCNQ2 enhance;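 active means dye signal at least 3 control SD above or below untreated wells in both duplicates, raw fluorescence within 3, either direction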;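 further: percent is based on the flux ratio of peak minus minimum fluorescence over baseline F0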
# * marks the source's active call; other numbers are inactive results; i = inactive; · = not tested or not shown.
SMILES,KCNQ2 block,KCNQ2 enhance,Kir21 confirm,HEK293 ctr
COc1cc(C)c(CNCCc2c[nH]c3ccccc23)cc1C,i,·,40%*,i
COc1ccc2[nH]c(C)c(CCNCc3cc(OC)c(OC)c(OC)c3)c2c1,i,·,·,·
CN(C)/C=C1/C(=O)NC(=O)N(CCNc2ncc(C(F)(F)F)cc2Cl)C1=O,i,·,·,·
O=c1cccc2n1CC1CC2CN(Cc2c(F)cccc2Cl)C1 (stereo not given),i,0.97,·,·
Cc1nonc1OCCNCCNc1ccc([N+](=O)[O-])c2cccnc12,i,1.3,·,·
O=C1Nc2ccccc2/C1=C/c1cnc[nH]1,i,1.4,·,·
CNCC(O)c1cccc(OC(=O)c2ccccc2C)c1 (stereo not given),i,0.15,·,·
CCCCCSc1cc(OC)c(CCN)cc1OC,i,·,46%*,i
COc1ccc(CNCCc2ccc3c(c2)OCO3)cc1Br,i,·,16%*,i
C/C=C1/CN2[C@@H]3C4CO[C@@H]3c3c([nH]c5cc(OC)ccc35)[C@@H]2CC14 (stereo not given in full),i,0.22,·,·
CCN1C[C@]2(COC)CC[C@H](OC)[C@@]34C5C[C@H]6C(=O)C5[C@](O)(C[C@H]6OC)[C@@](O)(C(OC)C23)[C@@H]14 (stereo not given in full),i,·,·,·
Cc1ccc(CN2C3CCCC2CC(NC(=O)Nc2cccc(F)c2)C3)cc1 (stereo not given),i,·,·,·
Cc1ccc(C[n+]2c(-c3ccc(C)cc3)cc(-c3ccc(C)cc3)cc2-c2ccc(C)cc2)cc1,i,·,12%*,i
COc1cccc(C(=O)C2CCCN(Cc3ccc(F)cc3)C2)c1 (stereo not given),i,1.5,·,·
CC[C@H]1CN2CC[C@@]3(C(=O)Nc4ccccc43)[C@@H]2C[C@@H]1/C(=C\OC)C(=O)OC,i,0.32,·,·
[O-]c1ccccc1-[n+]1c(-c2ccccc2)cc(-c2ccccc2)cc1-c1ccccc1,i,·,25%*,i
CCC(C)C(=O)N[C@@H](c1ccccc1)[C@@H](O)C(=O)O[C@H]1C[C@@]2(O)[C@@H](OC(=O)c3ccccc3)C3[C@](C)(C(=O)[C@H](OC(C)=O)C(=C1C)C2(C)C)[C@@H](O)C[C@H]1OC[C@@]31OC(C)=O (stereo not given in full),i,·,·,·
O=[N+]([O-])c1cc(Cl)c(O)c(-[n+]2c(-c3ccccc3)cc(-c3ccccc3)cc2-c2ccccc2)c1,i,·,·,·
CCOC(=O)c1ccc(-[n+]2c(-c3ccccc3)cc(-c3ccccc3)cc2-c2ccccc2)cc1,-8.5*,-8.5,39%*,i
COc1ccc(CCNCc2c(OC)ccc3ccccc23)cc1,i,·,28%*,i
CCOc1ccc(-c2cc(C)[n+](CCN3CCOCC3)c(-c3ccc(OCC)cc3)c2)cc1,i,·,·,·
C[n+]1c(-c2ccccc2)cc(CCCCc2cc(-c3ccccc3)[n+](C)c(-c3ccccc3)c2)cc1-c1ccccc1,i,·,·,·
CNc1cc(Cl)c2nonc2c1[N+](=O)[O-],-9.5*,-9.5,i,54%*

# Screening results: PubChem BioAssay, Johns Hopkins Ion Channel Center
